Results taken from PubChem BioAssay (Tox21).
Results filed as inconclusive are left out. Unmarked numbers belong to inactive results. Calls of active or inactive are those of the source. The call rests on the fitted dose curve.

Experiment: qHTS assay to identify small molecule agonists of the AP-1 signaling pathway - cell viability counter screen (AID 1159525); further: nearly all actives have a fitted effect of over 55% in size
Details: ME-180 (cervical carcinoma) AP-1-bla cells viability, ATP luminescence, 5 h; series mostly up to 76.8 µM
Source text: National Center for Advancing Translational Sciences [NCATS]
NIH Chemical Genomics Center [NCGC]
U.S. Environmental Protection Agency [EPA]
National Institutes of Environmental Health Sciences [NIEHS]
National Toxicology Program [NTP]
U.S. Food and Drug Administration [FDA]
Activator protein-1 (AP-1), a transcription factor, plays an important role in tumor genesis by regulating genes involved in cell proliferation, differentiation, apoptosis, and angiogenesis. AP-1 activity is induced by a complex network of signaling pathways that involves extracellular signals, such as growth factors. The AP-1 protein complex formed from c-Fos and c-Jun binding to the AP-1 response element results in transcriptional activation of genes containing such elements within their promoter.
Low molecular weight molecules have been discovered and developed to modulate various components of these signaling pathways, for example, MAP kinase inhibitors. However, many points of pathway modulation remain untested due to the lack of chemical probes making this signaling locus of general interest.
Using a beta-lactamase reporter-gene under control of the AP-1 response element, a cell-based assay [CellSensor(TM) AP-1-bla ME-180 developed by Invitrogen Corp.] was used to measure EGF-induced signaling. The Tox21 10K library compounds were measured for their ability to positively modulate the action of EC50 EGF on reporter gene activity. Compounds were screened in a 15-pt titration series in 1536-well format. The cytotoxicity of the Tox21 compound library against this cell line was tested in parallel by measuring the intra cellular ATP content in the same wells.
Tox21 Assay Protocol Summary:
2500 cells/5uL in Opti-MEM medium containing 0.5% dialyzed FBS, 0.1 mM NEAA, 1 mM sodium pyruvate and 10 mM HEPES was dispensed into 1536-well black wall/clear bottom plates using a Multidrop dispenser and cells were cultured at 37 degrees Celsius overnight. Next day 23 nL of compounds dissolved in DMSO, positive controls or DMSO were delivered to each well using a pin tool. The plates were incubated at 37 degrees Celsius for 5 hours. 1 uL of LiveBLAzerTM B/G FRET substrate (Solution A+B+C+D) was added to each well using a Flying Reagent Dispenser. After incubated at room temperature for 2.5 hours the plates were measured on an EnVision plate reader at Excitation 405nm, Emission1=460nm and Emission 2=530nm. The %Activity was determined from the ratio of 460nm/530nm.
After the plates were read for Beta-Lactamase assay on Envision; 3 ul Cell Titer Glo (Promega) was added to measure the cytotoxicity and the plates were then incubated at RT in dark for 30 min. The luminescence was read on ViewLux (Perkin Elmer, Shelton, CT) using 6 sec exposure. ViewLux data was expressed as relative luminescence units.
For primary data analysis, raw plate reads for each titration point were first normalized relative to […] EGF control (100%) and DMSO only wells (basal, 0%).
For primary data analysis for viability assay, raw plate reads for each titration point were first normalized Tetra n-octyl ammonium bromide control (-100%) and DMSO (control, 100%).

SMILES	outcome	viability change, negative = cytotoxic
CC(C)(C)OC(=O)N1C[C@@H](F)C[C@H]1C(=O)O	inactive	–
C=CCOc1nc(OCC=C)nc(OCC=C)n1	inactive	–
CCOC(=O)[C@H](CCc1ccccc1)N[C@@H](C)C(=O)N1CCC[C@H]1C(=O)O	inactive	–
OCc1ccccn1	inactive	–
Cc1c(C)n(CCN(C)C)c2ccc(C(=O)OCCN(C)C)cc12	inactive	–
CC(C)(C)C(=O)/C=C/c1ccc(Cl)cc1	inactive	–
C=C(C)C(=O)NCCCN(C)C	inactive	–
CC/C=C\C#N	inactive	–
CC(C)(O)Cc1ccccc1	inactive	–
CC(=O)c1ccc(C)cc1	inactive	–
O=C(O)C1CCC1	inactive	–
CO[Si](CCCNCCC[Si](OC)(OC)OC)(OC)OC	inactive	–
CNC(=O)c1c(I)c(NC(=O)CCCCC(=O)Nc2c(I)c(C(=O)O)c(I)c(C(=O)NC)c2I)c(I)c(C(=O)O)c1I	inactive	–
Cc1ccccc1Br	inactive	–
CN(C)CCn1nnnc1SCC1=C(C(=O)O)N2C(=O)[C@@H](NC(=O)Cc3csc(N)n3)[C@H]2SC1	inactive	–
Fc1ccccc1-c1ccccc1	inactive	–
COC(=O)C1=C(C)NC(C)=C(C(=O)OCC(C)=O)C1c1ccccc1[N+](=O)[O-] (stereo not given)	inactive	–
NC(=S)Nc1cccc2ccccc12	–	-1.31% [at 6.97 µM]
Nc1nc2c(ncn2CCC(CO)CO)c(=O)[nH]1	inactive	–
CCOC(=O)Nc1ccc2c(c1)N(C(=O)CCN1CCOCC1)c1ccccc1S2	inactive	–

SMILES	outcome	viability change, negative = cytotoxic
N#CCN(CC#N)CCN(CC#N)CC#N	inactive	–
O=C(O)c1ccccc1S	inactive	–
COc1cccc(Br)c1	inactive	–
O=C(O)/C=C/c1ccc(/C=C/C(=O)O)cc1	inactive	–
CCCCc1ccc2cccc(S(=O)(=O)O)c2c1	inactive	–
Cc1onc(-c2ccccc2)c1-c1ccc(S(N)(=O)=O)cc1	inactive	–
O=[N+]([O-])c1ccc(CCO)cc1	inactive	–
CCC(C)(C)C1CCC(OC)CC1 (stereo not given)	inactive	–
CC(C)N1C(=O)c2ccccc2C1=O	inactive	–
CCC(=O)c1cccc(Cl)c1	inactive	–
O=Cc1ccccc1[N+](=O)[O-]	inactive	–
C=C(C)C1CC=C(C)C(O)C1 (stereo not given)	inactive	–
NC(=O)CCCCC1CCSS1 (stereo not given)	inactive	–
C#CC(O)CCCCC (stereo not given)	inactive	–
Cc1ccc(Nc2ccc(O)c3c2C(=O)c2ccccc2C3=O)cc1	inactive	–
COc1ccc(COC=O)cc1	inactive	–
CCCc1ccc(N)cc1	inactive	–
[O-][N+](=Nc1ccccc1)c1ccccc1	inactive	–
C=CCSCC1Nc2cc(Cl)c(S(N)(=O)=O)cc2S(=O)(=O)N1 (stereo not given)	inactive	–
CC(C)CCCC(C)NCCC(C)C (stereo not given)	inactive	–
